ClpP mod – qHTS Assay for Activators of ClpP; ATP-dependent Clp protease proteolytic subunit (Bacillus subtilis (strain 168)), P80244; purified B. subtilis ClpP, FRET peptide cleavage, 20 min; Potency, µM (doses to about 57.5 µM), inactives show at the top dose activity change, negative = active; hit rate 1.9% among 340,000; AID 651965, 2013; active means well fitted falling curve with a large enough effect; inconclusive means small, poorly fitted or top-dose-only effect; inactive means no such curve, though single readings can be large or run the other way; further: the source files actives as falling curves though it sought activators and does not explain the sign; nearly all actives have a fitted effect of over 65% in size
Target sequence (P80244 whole entry, looked up): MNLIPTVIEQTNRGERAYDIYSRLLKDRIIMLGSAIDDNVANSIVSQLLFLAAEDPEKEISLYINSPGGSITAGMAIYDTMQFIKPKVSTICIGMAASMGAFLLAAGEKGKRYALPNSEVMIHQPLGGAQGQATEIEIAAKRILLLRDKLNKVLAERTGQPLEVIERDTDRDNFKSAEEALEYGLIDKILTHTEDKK
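FRET quenching reversal measured ClpP activation: 10 microg/mL B. subtilis ClpP at pH 8 with the FRET-FV decapeptide, read at 430 nm after 320 nm excitation. The 20-min minus 0-min signal was scaled between DMSO/no-enzyme wells and ADEP (5.8 microM final).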
DT40 TDP1 no CPT – qHTS for Inhibitors of human tyrosyl-DNA phosphodiesterase 1 (TDP1): qHTS in cells in absence of CPT; Potency, µM (highest dose often 46.2 µM), without a hit: top-dose activity change, negative = growth inhibition, most hits filed as inhibitors; hit rate 15% among 420,000; DT40 Tdp1-/- hTDP1 cells, no CPT, ATP luminescence, 48 h; further: on the % scale 0 is the no-effect control and ±100 the full control effect; nearly all actives have a fitted effect of over 55% in size
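Chicken DT40 Tdp1-/- cells stably complemented with human TDP1 were seeded at 400 cells/well with DMSO in place of 20 nM camptothecin. After compound pinning, cells grew at least 48 hr at 37 °C; viability read by CellTiter-Glo luminescence.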
TDP1 cell CPT – DT40-hTDP1 cell growth loss with CPT; chicken DT40 Tdp1-/-;hTDP1 cells + 20 nM CPT, ATP luminescence, 48 h; Potency, µM (titrated, usually from 46.2 µM), for inactives: at the highest dose activity change, negative = growth inhibition, actives largely listed as inhibitors; AID 686979; hit rate 12% among 420,000; further: on the % scale 0 is the no-effect control and ±100 the full control effect; nearly all actives have a fitted effect of over 55% in size
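Chicken DT40 Tdp1-/- cells stably complemented with human TDP1 were seeded at 400 cells/well in medium containing 20 nM camptothecin, exposed to pin-transferred compounds, and grown at 37 °C for at least 48 hr. Viability was read as ATP luminescence.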
TDP1 block – blocks human tyrosyl-DNA phosphodiesterase 1 | hit rate 0.28% among 350,000 | Q9NUW8 | recombinant TDP1, AlphaScreen DNA substrate cleavage | Potency, µM (series often up to 130 µM), without a hit: at the top dose activity change, negative = inhibition, actives largely listed as inhibitors; further: on the % scale 0 is the no-effect control and ±100 the full control effect; nearly all actives have a fitted effect of over 40% in size
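Tdp1 1 nM final; 15 min RT w/ cpd; substrate 15 nM, 5 min; beads 10 ug/ml, 10 min; AlphaScreen read. Neg ctrl: no enzyme.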
* marks the source's active call; other numbers are inactive results; ? = inconclusive; . = not tested or not shown; [ ] = remark or other dose. Most compounds without a hit are left out; they make up all but 17% or so of the library. Unless noted, the call rests on the fitted dose curve; in most records, active means well fitted curve in the direction sought with a large enough effect; inconclusive means small, poorly fitted or top-dose-only effect, or another doubt; inactive means no such curve, though single readings can be large; an effect the other way counts as inactive or inconclusive. Potency means the concentration at half of the fitted maximal effect.

SMILES	ClpP mod	DT40 TDP1 no CPT	TDP1 cell CPT	TDP1 block
Cc1cc(C=O)sc1[B-](F)(F)F	-8%	-12%	-1%	.
Cc1ccc2[nH]c(=O)c(CN(CCc3ccccc3)C(c3nnnn3Cc3ccco3)C(C)C)cc2c1 (configuration not stated)	.	23µM*	29µM*	1%
Cn1c(O)c(N=Nc2ccccc2[N+](=O)[O-])c2ccccc21	-1%	-2%	5%	.
CCOC(=O)c1ccc(N2C(=O)c3n[nH]c(C)c3C2c2ccc(OC)cc2)cc1 (configuration not stated)	-1%	?	-17%	5%
COc1cccc(-c2ccnc(-n3ncc(C(=O)NCC4(N5CCCCC5)CCCC4)c3C)n2)c1	.	-17%	10%[9.04 µM]	.
CCOC(=O)c1c(-c2ccccc2)oc2ccc(OC(C)C(=O)O)cc12 (configuration not stated)	.	-12%	1%	.
COC(=O)c1cccc(S(=O)(=O)N(Cc2ccco2)Cc2cc3cc(OC)c(OC)cc3[nH]c2=O)c1	28µM*	-18%	?	6%
O=Cc1cc2ccccc2nc1SCCCF	.	4.6µM*	?	3%
COc1ccc2c(c1)cc1c(=O)n(CC(=O)NC3CCCCC3)nc(C)n12	-8%	3%	8%	-7%
Cn1nc(C2CC2)cc1NC(=O)C1(C)CCN1C(=O)CCc1ccccc1 (configuration not stated)	0%	-20%	-25%	.
COc1ccc(S(=O)(=O)NC(=O)C2(C)CCN2C(=O)Cc2ccccc2)cc1OC (configuration not stated)	-2%	-10%	-1%	.
OC1(c2cccnc2)CCN(Cc2ccc3c(c2)CN(Cc2ccc4nsnc4c2)CCO3)CC1	.	?	-5%[9.04 µM]	.
CC(C)CC1NC(=O)C(CCCN)NC(=O)C(C(C)C)NC(=O)C2CCCN2C(=O)C(Cc2ccccc2)NC(=O)C(CC(C)C)NC(=O)C(CCCN)NC(=O)C(C(C)C)NC(=O)C2CCCN2C(=O)C(Cc2ccccc2)NC1=O (configuration not stated)	.	.	.	8%
CC(C)(C)c1csc(NNC(=O)c2ccc(Cl)cc2)n1	.	?	?	10%
CCOc1ccc(C(CC(=O)O)NS(=O)(=O)c2ccc(C)cc2)cc1OC (configuration not stated)	-1%	?	21µM*	-2%
COc1ccc(COCC(O)CN2CCc3ccccc3C2)cc1OC (configuration not stated)	28µM*	-5%	7%	4%
COc1ccc(/C=C/C(=O)c2cc(F)ccc2OC(=O)c2ccccc2C)cc1OC	-8%	1µM*	0.92µM*	3%
Cc1sc(=NC(=O)c2ccco2)n(C)c1-c1ccccc1	-3%	?	?	4%
Cc1nc(N2CCN(C(=O)c3ccco3)CC2)nc2c1C(=O)CCC2	-1%	7%	?	4%
O=c1nc(N2CCCC2)nc(N2CCCC2)[nH]1	.	0%	1%	.
CCCSc1nc2sc3c(c2c(=O)n1-c1ccc(C)c(Cl)c1)CCN(C(C)=O)C3	-6%	23µM*	23µM*	0%
N#Cc1cccc(-c2nc(Nc3ccncc3)c3ccccc3n2)c1	.	2.9µM*	2.6µM*	7%[56.1 µM]
CCCCC(CC)CNC(=O)C(Cc1ccccc1)NS(=O)(=O)c1ccc2c(c1)CCC(=O)N2 (configuration not stated)	2%	-26%	?	-2%
COc1ccc(-c2nnc(SCc3nc4ccccc4s3)n2C(C)C)cc1	-2%	21µM*	?	-1%
CC(O)[C@H]1CN=C(N)N1CC1CCCCC1 (some centres not stated)	0%	-21%	?	.
SMILES	ClpP mod	DT40 TDP1 no CPT	TDP1 cell CPT	TDP1 block
Cc1c(C(=O)N/N=C/c2ccccc2)[nH]c2ccc(Cl)cc12	-1%	6.5µM*	9.2µM*	5%
CCc1cccc(C)c1NC(=O)c1ccc2c(c1)CCN2S(=O)(=O)CC	-1%	12µM*	?	3%
CCC(Sc1nnc(-c2ccc(C)c(Cl)c2)n1CC)C(=O)Nc1nccs1 (configuration not stated)	-4%	15µM*	18µM*	5%
CCCN1CCN(c2ncnc3sc(C(=O)Nc4ccc(N(CC)CC)cc4C)c(C)c23)CC1	-1%	15µM*	23µM*	11%
Cc1ccc(OCCCN2CCCC2)c(C)c1	1%	-20%	-12%	0%
Cc1ccc(-n2ncc3c2CCCC3NC(=O)c2csnn2)cc1C (configuration not stated)	2%	?	?	6%
Cc1ccc(S(=O)(=O)Nc2cc(C(=O)NCCN3CCCC3)ccc2N2CCCCC2)cc1	-2%	16µM*	21µM*	2%

Screening data from PubChem.
